# The panel holds about 79,000 compounds, 15% with a hit somewhere; the sample as a whole holds those more often. Unmarked numbers belong to inactive results. Active and inactive are the calls of the source. No stated cut-off is given here; in the data, active means growth inhibition above about 70%; inactive means the rest.
# Assays:
# [1] = NCI Yeast Anticancer Drug Screen. Data for the rad52 strain (AID 147);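 further: 0% = growth of vehicle-treated control cultures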; conditions: S. cerevisiae rad52 mutant growth inhibition, hits give high values
# Method in brief: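 Inhibition of yeast growth, referenced to vehicle controls, was the measured output for a strain with defective DNA damage repair.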
# [2] = NCI Yeast Anticancer Drug Screen. Data for the wt1 strain (AID 149);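 further: 0% = growth of vehicle-treated wt1 cultures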; conditions: S. cerevisiae wt1 strain (SPY 50644) growth inhibition, hits give high values
# Method in brief: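 The wt1 strain was treated with compounds, and growth was compared with vehicle-treated cultures to give inhibition.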
# [3] = NCI Yeast Anticancer Drug Screen. Data for the rad50EPP+ strain (AID 151);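 further: 0% = growth of vehicle-treated control cultures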; conditions: S. cerevisiae rad50 mutant strain, hits give high values
# Method in brief: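 Genetically defined yeast (rad50EPP+, DNA damage repair alteration) is grown with compound, and inhibition of growth is expressed relative to vehicle-treated controls.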
# [4] = NCI Yeast Anticancer Drug Screen. Data for the rad50 strain (AID 155);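 further: 0% = growth of vehicle-only cultures of the same strain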; conditions: S. cerevisiae rad50 strain growth inhibition, hits give high values
# Method in brief: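 Cells are treated with compound, grown, and their growth is then scored against vehicle-only cultures of the same repair-deficient yeast strain.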
# [5] = NCI Yeast Anticancer Drug Screen. Data for the mec2-1 strain (AID 157); conditions: S. cerevisiae mec2-1 strain, hits give high values
# Method in brief: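 Each compound was tested on mec2-1 yeast, a strain altered in DNA damage repair or cell cycle control. Growth inhibition is reported relative to vehicle.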
# [6] = NCI Yeast Anticancer Drug Screen. Data for the rad14 strain (AID 159);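 further: 0% = growth of vehicle-treated control cultures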; conditions: S. cerevisiae rad14 strain growth inhibition, hits give high values
# Method in brief: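 Readout: yeast growth inhibition, referenced to vehicle-only cultures. Strain bears a defined alteration in DNA damage repair.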
# [7] = NCI Yeast Anticancer Drug Screen. Data for the CLN2oe strain (AID 163);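 further: 0% = growth of vehicle-only control cultures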; conditions: S. cerevisiae CLN2oe strain, hits give high values
# Method in brief: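 First, the altered yeast strain was treated with each compound; second, its growth was measured; finally, inhibition was derived by comparison with vehicle controls.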
# [8] = NCI Yeast Anticancer Drug Screen. Data for the cln2 rad14 strain (AID 165);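 further: 0% = growth equal to vehicle treated cultures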; conditions: S. cerevisiae cln2 rad14 strain, hits give high values
# Method in brief: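 Test compounds were added to cln2 rad14 yeast cultures; inhibition of growth was then determined by comparison with vehicle treatment.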
# [9] = NCI Yeast Anticancer Drug Screen. Data for the bub3 strain (AID 167); conditions: S. cerevisiae bub3 mutant strain, hits give high values
# Method in brief: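 Part of a panel of yeast mutants defective in DNA damage repair or cell cycle regulation. Each strain is grown with compound, and inhibition is calculated relative to solvent-treated cultures.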
# [10] = NCI Yeast Anticancer Drug Screen. Data for the wt2 strain (AID 169);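 further: 0% = growth of vehicle-treated yeast cultures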; conditions: S. cerevisiae wt2 strain growth inhibition, hits give high values
# Method in brief: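 The panel's yeast strains carry defined changes in DNA repair or cell cycle genes. Each strain is grown with compound, and growth loss is scored relative to vehicle.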
# [11] = NCI Yeast Anticancer Drug Screen. Data for the mlh1 strain (AID 171);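 further: 0% = growth of vehicle-treated control cultures of the same strain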; conditions: S. cerevisiae mlh1 strain growth inhibition, hits give high values
# Method in brief: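 Inhibition values reflect reduced yeast growth in the presence of compound, referenced to vehicle controls, using a strain chosen for its alteration in DNA repair or cell cycle control.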
# [12] = NCI Yeast Anticancer Drug Screen. Data for the sgs1 strain (AID 173);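 further: 0% = growth of vehicle-only control cultures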; conditions: S. cerevisiae sgs1 mutant, hits give high values
# Method in brief: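 Vehicle-treated cultures served as reference for growth inhibition of a yeast strain altered in DNA damage repair or cell cycle control after compound exposure.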
# [13] = NCI Yeast Anticancer Drug Screen. Data for the mlh1 rad18 strain (AID 175); conditions: S. cerevisiae mlh1 rad18 strain growth inhibition, hits give high values
# Method in brief: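 Inhibition values reflect reduced growth of mutant yeast versus vehicle-treated controls following compound exposure; the mutations affect DNA damage repair.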
# [14] = NCI Yeast Anticancer Drug Screen. Data for the rad18 strain (AID 177); conditions: S. cerevisiae rad18 mutant growth inhibition, hits give high values
# Method in brief: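 Steps: expose repair-mutant yeast to compound; measure growth; express as inhibition relative to vehicle control.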
# [15] = at 5.0 µM (retest, dose inferred, filed as 0.5)
# [16] = at 50.0 µM (retest, dose inferred, filed as 5.0)
compound,measurement,setting,value
OB(O)c1ccccc1C#Cc1ccccc1B(O)O,growth inhibition,[1]; at 1.2 µM,2%
same,growth inhibition,[1]; at 3.7 µM,7%
same,growth inhibition,[1]; at 11.0 µM,24%
same,growth inhibition,[1]; at 33.0 µM,59%
same,growth inhibition,[1]; at 100.0 µM,95% (active)
same,growth inhibition,[2]; at 1.2 µM,-2%
same,growth inhibition,[2]; at 3.7 µM,0%
same,growth inhibition,[2]; at 11.0 µM,6%
same,growth inhibition,[2]; at 33.0 µM,18%
same,growth inhibition,[2]; at 100.0 µM,59%
same,growth inhibition,[3]; at 1.2 µM,0%
same,growth inhibition,[3]; at 3.7 µM,6%
same,growth inhibition,[3]; at 11.0 µM,36%
same,growth inhibition,[3]; at 33.0 µM,69%
same,growth inhibition,[3]; at 100.0 µM,85% (active)
same,growth inhibition,[4]; at 1.2 µM,7%
same,growth inhibition,[4]; at 3.7 µM,17%
same,growth inhibition,[4]; [15],12%
same,growth inhibition,[4]; at 11.0 µM,47%
same,growth inhibition,[4]; at 33.0 µM,84% (active)
same,growth inhibition,[4]; [16],79% (active)
same,growth inhibition,[4]; at 50.0 µM,61.5%
same,growth inhibition,[4]; at 100.0 µM,96% (active)
same,growth inhibition,[5]; at 1.2 µM,-6%
same,growth inhibition,[5]; at 3.7 µM,1%
same,growth inhibition,[5]; [15],5%
same,growth inhibition,[5]; at 11.0 µM,13%
same,growth inhibition,[5]; at 33.0 µM,43%
same,growth inhibition,[5]; [16],50%
same,growth inhibition,[5]; at 50.0 µM,50%
same,growth inhibition,[5]; at 100.0 µM,87% (active)
same,growth inhibition,[6]; at 1.2 µM,-1%
same,growth inhibition,[6]; at 3.7 µM,3%
same,growth inhibition,[6]; at 11.0 µM,14%
same,growth inhibition,[6]; at 33.0 µM,41%
same,growth inhibition,[6]; at 100.0 µM,97% (active)
same,growth inhibition,[7]; at 1.2 µM,-2%
same,growth inhibition,[7]; at 3.7 µM,1%
same,growth inhibition,[7]; at 11.0 µM,13%
same,growth inhibition,[7]; at 33.0 µM,38%
same,growth inhibition,[7]; at 100.0 µM,86% (active)
same,growth inhibition,[8]; [15],9%
same,growth inhibition,[8]; [16],39%
same,growth inhibition,[8]; at 50.0 µM,70.3% (active)
same,growth inhibition,[9]; at 1.2 µM,-7%
same,growth inhibition,[9]; at 3.7 µM,-8%
same,growth inhibition,[9]; [15],-1%
same,growth inhibition,[9]; at 11.0 µM,-8%
same,growth inhibition,[9]; at 33.0 µM,8%
same,growth inhibition,[9]; [16],20%
same,growth inhibition,[9]; at 50.0 µM,58%
same,growth inhibition,[9]; at 100.0 µM,79% (active)
same,growth inhibition,[10]; at 1.2 µM,-1%
same,growth inhibition,[10]; at 3.7 µM,-3%
same,growth inhibition,[10]; at 11.0 µM,3%
same,growth inhibition,[10]; at 33.0 µM,18%
same,growth inhibition,[10]; at 100.0 µM,93% (active)
same,growth inhibition,[11]; at 1.2 µM,1%
same,growth inhibition,[11]; at 3.7 µM,1%
same,growth inhibition,[11]; at 11.0 µM,12%
same,growth inhibition,[11]; at 33.0 µM,27%
same,growth inhibition,[11]; at 100.0 µM,94% (active)
same,growth inhibition,[12]; at 1.2 µM,-1%
same,growth inhibition,[12]; at 3.7 µM,4%
same,growth inhibition,[12]; at 11.0 µM,17%
same,growth inhibition,[12]; at 33.0 µM,35%
same,growth inhibition,[12]; at 100.0 µM,91% (active)
same,growth inhibition,[13]; [15],20%
same,growth inhibition,[13]; [16],79% (active)
same,growth inhibition,[13]; at 50.0 µM,68.2%
same,growth inhibition,[14]; at 1.2 µM,-4%
same,growth inhibition,[14]; at 3.7 µM,0%
same,growth inhibition,[14]; at 11.0 µM,8%
same,growth inhibition,[14]; at 33.0 µM,40%
same,growth inhibition,[14]; at 100.0 µM,95% (active)

# From PubChem BioAssay (NCI)
